From PubChem
PAX8 reporter: inhibitors of PAX8 transcriptional activity in RMG-I cells; RMG-I TPO-luciferase reporter, SteadyGlo, 24 h; inhibition, % at 12.6 µM; 1.2% of 360,000 active; AID 652154;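 active = mean replicate inhibition at least 60% with every replicate also reaching 60%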;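 note: luciferase light reporting Pax8 driven TPO promoter activity; plate controls were median of neutral control wells for no effect and mitoxantrone controls for full effect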
CSC inhib: cancer stem cell inhibition | inhibition, % at 7.5 µM | 1.1% of 300,000 active | cancer stem cell-like cells viability, luminescence; in the data active = inhibition above about 75%; tested in HMLE shEcad cells
Beta apoptosis: blocks beta cell apoptosis | INS-1E cytokine-induced death, ATP luminescence, 48 h; percent of positive-control rescue, neutral wells zero | protection from apoptosis, % (test concentration not listed) | 0.8% of 300,000 active | AID 435005;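 active = Every replicate reaches about 75%, or at least half do and their mean reaches it too, limit read from the data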;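 note: 0% = cytokine-treated negative control wells and 100% = positive control rescue; higher means more ATP so stronger rescue from cytokine killing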
Gli-Sufu antag: Gli-Sufu pathway antagonism. Sufu-KO-LIGHT fibroblasts, Gli luciferase reporter luminescence. inhibition, % at 5 µM. 0.74% of 340,000 active;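 active = inhibition above about 55%, limit read from the data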;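 note: 0% = DMSO-treated cells and 100% = wells with medium but no cells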
Shn3 inh set2: inhibitors of Schnurri-3 3'UTR reporter in osteoblasts | Clone20 osteoblast Shn3 3'UTR firefly luciferase, 24 h | inhibition, % at 12.5 µM | 0.52% of 360,000 active;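 active = mean inhibition of at least 75% with every replicate also reaching 75%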;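 note: 0% = median of neutral control wells and 100% = pilot-screen positive control compound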
Mdm2-MdmX inh: human Mdm2/MdmX binding inhibition; SaOS-2 split-luciferase Mdm2/MdmX complementation, luminescence; inhibition, % at 8 µM; 3% of 330,000 active; AID 485346;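 active = inhibition of at least 50% at 8 µM in the primary screen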
Target sequence (O15151 whole entry, looked up): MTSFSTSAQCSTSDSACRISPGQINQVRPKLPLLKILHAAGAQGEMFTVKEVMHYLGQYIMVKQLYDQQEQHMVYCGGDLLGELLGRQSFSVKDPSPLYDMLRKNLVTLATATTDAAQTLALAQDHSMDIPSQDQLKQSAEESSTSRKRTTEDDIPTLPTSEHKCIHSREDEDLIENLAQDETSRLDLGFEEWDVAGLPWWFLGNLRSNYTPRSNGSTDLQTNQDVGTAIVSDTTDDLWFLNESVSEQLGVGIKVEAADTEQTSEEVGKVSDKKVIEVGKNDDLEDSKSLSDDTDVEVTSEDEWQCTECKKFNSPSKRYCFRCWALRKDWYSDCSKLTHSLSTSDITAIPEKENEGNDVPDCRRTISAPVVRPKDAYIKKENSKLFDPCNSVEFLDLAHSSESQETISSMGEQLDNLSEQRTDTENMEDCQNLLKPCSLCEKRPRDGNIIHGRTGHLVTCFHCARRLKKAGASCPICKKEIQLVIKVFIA
Target sequence (Q00987 whole entry, looked up): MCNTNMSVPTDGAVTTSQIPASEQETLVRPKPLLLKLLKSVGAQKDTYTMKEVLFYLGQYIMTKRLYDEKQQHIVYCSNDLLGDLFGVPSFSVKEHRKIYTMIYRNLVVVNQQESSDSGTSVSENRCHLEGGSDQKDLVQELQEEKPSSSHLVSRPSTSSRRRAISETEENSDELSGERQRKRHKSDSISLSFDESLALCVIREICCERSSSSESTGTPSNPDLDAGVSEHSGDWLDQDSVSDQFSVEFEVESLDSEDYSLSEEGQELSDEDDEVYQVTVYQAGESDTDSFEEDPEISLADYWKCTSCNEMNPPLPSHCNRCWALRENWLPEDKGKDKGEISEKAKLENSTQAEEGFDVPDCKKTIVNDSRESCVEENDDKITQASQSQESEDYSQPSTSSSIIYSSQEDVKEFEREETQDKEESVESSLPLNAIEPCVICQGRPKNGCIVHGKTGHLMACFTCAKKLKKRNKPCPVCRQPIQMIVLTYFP
Numbers without * were called inactive; . = no result given. Only some compounds are listed: those with a hit (about 4% of all), similar ones and a draw of the others.

SMILES	PAX8 reporter	CSC inhib	Beta apoptosis	Gli-Sufu antag	Shn3 inh set2	Mdm2-MdmX inh
Nc1nc(Nc2cccc3ccccc23)nc(C2CCCC2=O)n1 (stereo not given)	-7	3	5	.	.	28
COc1ccc(CN(C)C[C@@H]2Oc3ccc(NC(=O)C4CC4)cc3CC(=O)N([C@@H](C)CO)C[C@H]2C)cc1	-10	.	.	.	.	.
C[C@@H]1CN([C@@H](C)CO)C(=O)c2cccc(NC(=O)C3CC3)c2O[C@@H]1CN(C)C(=O)NC1CCCCC1	-23	.	.	.	.	.
Cc1ccc(NS(=O)(=O)c2cc3c4c(cccc4c2)C(=O)NC3=O)cc1C	42	79*	14	-1	31	40
O=C(C[C@@H]1C[C@@H]2c3cc(NC(=O)C4CCC4)ccc3O[C@@H]2[C@H](CO)O1)NCc1cccc(F)c1	-64	.	.	.	.	.
c1ccc2cc(CCO[C@H]3CCCCO3)ncc2c1	-12	-4	0	-34	-27	2
O=[N+]([O-])c1ccc(/C=N/Nc2nc(N3CCCC3)nc(N3CCCC3)n2)o1	.	-11	1	-11	2	17
CCOC(=O)C1=C(C)N(CCCC(=O)O)C(=O)NC1c1ccc2ccccc2c1 (stereo not given)	3	-7	-5	-6	86*	-7
CC(C)(C)OC(=O)NCCCC[C@H](NC(=O)c1nc[nH]c1C(=O)N[C@@H](CCCCNC(=O)OC(C)(C)C)C(=O)OC(C)(C)C)C(=O)OC(C)(C)C	76*	7	25	13	12	21
O=C(Cn1cnc([N+](=O)[O-])n1)N/N=C/c1ccc(O)cc1O	11	80*	.	1	0	7
C[C@@H]1CN([C@H](C)CO)C(=O)c2cc(-c3ccccc3)cnc2O[C@@H]1CN(C)C(=O)c1cccnc1	14	.	.	.	.	.
CCCNC(=O)C[C@H]1CC[C@H]2[C@@H](COC[C@@H](O)CN2C(=O)c2ccccn2)O1	-19	.	.	.	.	.
C=C1C(=O)OC2C1CCC(C)=C1C(=O)C3OC3(C)C12 (stereo not given)	.	.	.	-1	98*	.
Nc1ccc(-c2nc3ccc(C(=O)O)cc3s2)cc1	103*	12	0	-36	69	.
COc1ccc(-c2n(CC(=O)OC3CC(C)CCC3C(C)C)c3ccccc3[n+]2C)cc1 (stereo not given)	2	.	.	86*	92*	.
C[C@@H]1CN([C@@H](C)CO)C(=O)c2cc(NC(=O)c3ccncc3)ccc2O[C@@H](C)CCCCO[C@H]1CN(C)Cc1ccccc1	-4	.	.	.	.	.
O=C1C=C(NCCc2cc(Br)c(O)c(Br)c2)C(=O)c2ncccc21	101*	.	.	8	94*	.
CC1CCCCN1c1cc(C#N)c(C#N)cc1[N+](=O)[O-] (stereo not given)	.	81*	7	8	4	-8
Cc1ccc(C2NC(=O)NC3=C2CCc2ccccc23)cc1 (stereo not given)	.	-2	-4	-2	-20	8
C[C@@H]1CCCCO[C@@H](CN(C)C(=O)NC2CCCCC2)[C@H](C)CN([C@H](C)CO)C(=O)c2cc(N(C)C)ccc2O1	20	.	.	.	.	.
NNc1nc(-c2ccccc2)cc(-c2ccccc2O)n1	.	31	79*	-3	27	45
C[C@@H]1CCCCO[C@@H](CN(C)S(=O)(=O)c2cccs2)[C@H](C)CN([C@H](C)CO)C(=O)c2cc(NC(=O)Nc3cccc4ccccc34)ccc2O1	11	.	.	.	.	.
O=C1C=CC(=O)C(CNc2ccc(C(=O)OCc3ccccc3)cc2)=C1	1	.	.	7	95*	.
CCOC(=O)c1c(C)[nH]c(C(=O)OCC(=O)NC(C)(C)C)c1C	17	-11	86*	-5	16	21
C[C@H](CO)N1C[C@H](C)[C@@H](CN(C)Cc2ccc(C(F)(F)F)cc2)Oc2ccc(NS(=O)(=O)c3ccc(Cl)cc3)cc2CC1=O	102*	.	.	.	.	.
SMILES	PAX8 reporter	CSC inhib	Beta apoptosis	Gli-Sufu antag	Shn3 inh set2	Mdm2-MdmX inh
Cc1ccc(-c2ccc3c(c2)O[C@@H](CN(C)C(=O)Nc2ccccc2)[C@@H](C)CN([C@@H](C)CO)S3(=O)=O)cc1	56	.	.	.	.	.
CC(C)C1CC(N(C)C)=CC(=S)N1 (stereo not given)	78*	.	.	.	.	.
CC(C)(C)C(=O)Nc1ccc(C(=O)N/N=C/c2ccccc2OC(=O)c2ccccc2)cc1	.	-11	87*	-28	37	30
CCCNC(=O)C[C@H]1CC[C@@H]2[C@H](COC[C@@H](O)CN2C(=O)c2cccnc2)O1	0	.	.	.	.	.
COc1ccc(S(=O)(=O)N(C)C[C@H]2OCCCC[C@H](C)Oc3ccc(NC(=O)Nc4ccc(C(F)(F)F)cc4)cc3C(=O)N([C@@H](C)CO)C[C@H]2C)cc1	0	.	.	.	.	.
C[C@H](CO)N1C[C@H](C)[C@@H](CN(C)C(=O)NC2CCCCC2)Oc2cc(C#Cc3ccc(F)cc3)ccc2S1(=O)=O	82*	.	.	.	.	.
CCCCOC(=O)c1ccc(Nc2ncnc3nc[nH]c23)cc1	-12	6	4	-28	-36	13
O=C(NCC[C@H]1CC[C@@H](NS(=O)(=O)c2ccc(F)cc2)[C@@H](CO)O1)Nc1ccc(F)cc1	3	.	.	.	.	.
COc1cccc(-c2nn(C)c3sc(C(=O)Nc4ccc5c(c4)OCCO5)cc23)c1	.	40	25	17	9	48
COc1cc(CN2CC(=O)N(c3cccc(Cl)c3C)C2=S)cc(OC)c1OC	15	12	4	15	26	14
O=C(C[C@H]1CC[C@@H]2[C@H](COC[C@H](O)CN2C(=O)c2ccc3c(c2)OCO3)O1)NC1Cc2ccccc2C1	-2	.	.	.	.	.
Oc1ccc(C[C@@H]2CNC(=S)N2CCCCC2CCCCC2)cc1	-14	115*	-3	21	-3	-17
C/C(CCN1CCCCc2nc(C)c(C)cc21)=N\O[C@@H](C)CN1CCCCc2nc(C)c(C)cc21	.	30	-7	.	.	-14
COc1ccc(C(=O)NC(=S)NNC(=O)c2cnccn2)cc1OC	4	38	82*	6	76	34
C[C@@H]1CCCCO[C@H](CN(C)Cc2ccc3c(c2)OCO3)[C@@H](C)CN([C@@H](C)CO)C(=O)c2cc(NC(=O)c3ccccc3)ccc2O1	-11	.	.	.	.	.
CCOc1ccc(CCN2C(=S)N([C@@H](CC(C)C)CN3CCCC3CN3C(=S)NC[C@@H]3Cc3ccc(O)cc3)C[C@@H]2Cc2ccc(O)cc2)cc1 (stereo not given in full)	54	.	.	9	86*	.
CC(Sc1nnc2c(n1)[nH]c1ccccc12)C(=O)N(C)C1CCCCC1 (stereo not given)	29	10	100*	51	55	31
CC=Cc1ccc2n(c1=O)C[C@@H]1[C@@H](CO)[C@H](C(=O)N[C@@H](C)c3ccccc3)[C@H]2N1Cc1cncnc1 (mixture of isomers)	-12	.	.	.	.	.
COc1ccc(C(=O)Nc2ccc(OCC(F)(F)C(F)F)c(C(F)(F)F)c2)cc1OC	.	92*	11	3	-9	24
O=C1c2ccccc2C(=O)N1CCCCN(C(=O)c1cc([N+](=O)[O-])cc([N+](=O)[O-])c1)c1ccc(Cl)cc1	83*	-5	4	7	9	10
O=C(c1cc(-c2ccco2)on1)N1CCN(c2ccccc2)CC1	-15	84*	-5	-3	-33	1
CC(C)(C)c1nnc(N/N=C/c2cc(Br)ccc2O)n(N)c1=O	61*	112*	95*	55	86*	.
CC(=NNc1nc2ccccc2o1)c1ncccn1	74*	.	.	53	84	.
CCOC(=O)C1=C(C)NC(C)=C(C(=O)OCC)C1C(=O)OCC(=O)NCc1ccco1	.	-14	-2	-23	96*	-25
CCOc1ccc(C(=O)Nc2ccc(NC(=O)c3ccco3)c(Cl)c2)cc1Br	.	6	5	-1	22	4
